# Source: the supplement of paper PMC8253809
# How the values were obtained:
# Assay in all cases: growth inhibition (% activity, log2 RLU normalised to DMSO / staurosporine); higher = more growth inhibition
# Details in all cases: 33 µM
# [1] = test system: DIPGX29 (H3.3 K27M diffuse intrinsic pontine glioma line)
# Summary of the method: (§1)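 For each approved drug, the growth-inhibition value is the replicate median of per-plate normalised CellTiter-Glo data. Luminescence was log2-transformed and expressed as % activity between solvent and positive control wells. Drugs were applied in triplicate at a single final concentration of about 33 μM for 7 days at 37 °C, 5% CO2 to pHGG cell lines and H9-derived neural stem cells.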
# [2] = test system: DIPGX37 (H3.3 K27M diffuse intrinsic pontine glioma line)
# Summary of the method: as §1
# [3] = test system: DIPGX7 (H3.3 K27M diffuse intrinsic pontine glioma line)
# Summary of the method: as §1
# [4] = test system: DIPGX9 (diffuse intrinsic pontine glioma line)
# Summary of the method: as §1
# [5] = test system: HGGX39 (paediatric high-grade glioma line)
# Summary of the method: as §1
# [6] = test system: HGGX6 (H3.3 G34R paediatric high-grade glioma line)
# Summary of the method: as §1
# [7] = test system: HNSC
# Summary of the method: as §1
# [8] = test system: SUDIPGIV (diffuse intrinsic pontine glioma line)
# Summary of the method: as §1
# [9] = test system: SUDIPGVI (diffuse intrinsic pontine glioma line)
# Summary of the method: as §1
# [10] = test system: SUDIPGXIII (diffuse intrinsic pontine glioma line)
# Summary of the method: as §1
Structure (SMILES),growth inhibition [1] [%],growth inhibition [2] [%],growth inhibition [3] [%],growth inhibition [4] [%],growth inhibition [5] [%],growth inhibition [6] [%],growth inhibition [7] [%],growth inhibition [8] [%],growth inhibition [9] [%],growth inhibition [10] [%]
CN[C@@H]1[C@H](O[C@H]2[C@H](O[C@H]3[C@H](O)[C@@H](O)[C@H](N=C(N)N)[C@@H](O)[C@@H]3N=C(N)N)O[C@@H](C)[C@]2(O)C=O)O[C@@H](CO)[C@H](O)[C@H]1O,0.0944,-5.46,0.411,-1.2,0.505,-0.72,-0.954,-0.137,-0.665,0.85
NC[C@H]1CC[C@H](C(=O)O)CC1,-0.318,1.11,0.868,1.09,2.3,0.25,-0.348,-1.18,0.626,-0.00541
CCCSc1nc(N[C@@H]2C[C@H]2c2ccc(F)c(F)c2)c2nnn([C@@H]3C[C@H](OCCO)[C@@H](O)[C@H]3O)c2n1,2.23,3.23,4.99,1.97,5.25,1.74,20.6,3.4,3.52,0.841
O=C(OCC(O)CO)c1ccccc1Nc1ccnc2cc(Cl)ccc12 (stereo not given),0.939,1.64,-1.23,1.63,3.28,1.2,0.63,-4.61,2.77,0.927
CN1CCCC(n2nc(Cc3ccc(Cl)cc3)c3ccccc3c2=O)CC1 (stereo not given),3.68,2.48,4.68,2.54,7.54,3.65,0.14,1.76,0.965,2.09
C[C@@H]1C/C=C/C=C/C=C/C=C/[C@H](O[C@@H]2O[C@H](C)[C@@H](O)[C@H](N)[C@@H]2O)C[C@@H]2O[C@](O)(C[C@@H](O)C[C@H]3O[C@@H]3/C=C/C(=O)O1)C[C@H](O)[C@H]2C(=O)O,1.2,2.42,1.64,1.2,1.86,0.734,-0.468,0.119,3.23,0.668
COc1c(C)c2c(c(O)c1C/C=C(\C)CCC(=O)O)C(=O)OC2,19.1,19,12,16.2,18.1,14.7,57.6,10.7,11.8,-4.08
NS(=O)(=O)c1cc2c(cc1Cl)NC(C(Cl)Cl)NS2(=O)=O (stereo not given),1.16,4.01,3.24,5.41,4.4,5.05,-0.78,-3.21,2.47,0.0927
CN1CCC[C@H]1c1cccnc1,0.174,0.939,-1.09,-1.61,2.08,0.579,-0.787,-0.338,-0.198,1.09
CN1C[C@@H]2C[C@H]1CN2c1cc2c(cc1F)c(=O)c(C(=O)O)cn2C1CC1,2.67,1.22,2.59,1.98,6.03,1.06,7.67,4.42,3.33,4.88
CC(=O)[C@H]1CC[C@H]2[C@@H]3CCC4=CC(=O)CC[C@]4(C)[C@H]3CC[C@]12C,1.09,3.02,4.3,2,4.64,5.84,2.02,-1.26,1.04,1.18
Cc1cccc(Nc2ccncc2S(=O)(=O)NC(=O)NC(C)C)c1,-1.52,1.45,-0.371,-0.205,1.47,-0.821,-0.596,-1.46,1.11,1.52
CCN1CCN(C(=O)N[C@@H](C(=O)N[C@@H]2C(=O)N3[C@@H]2SC(C)(C)[C@@H]3C(=O)O)c2ccccc2)C(=O)C1=O,-0.286,0.221,-0.734,-1.09,-0.282,0.186,-1.83,-0.166,0.068,-11.8
NC(CO)C(=O)NNCc1ccc(O)c(O)c1O (stereo not given),-0.675,0.574,-0.561,-0.46,-0.00682,2.73,-2.22,-0.604,0.203,-7.46
N=C(N)N/N=C/c1c(Cl)cccc1Cl,1.41,1.84,1.08,1.59,4.69,2.81,1.67,7.04,3.21,1.52
COc1cc(/C=C/C(=O)CC(=O)/C=C/c2ccc(O)c(OC)c2)ccc1O,-0.948,1.27,1.4,0.547,0.698,1.98,-1.04,-2.56,0.323,-11.1
Nc1cc(C(Cl)=C(Cl)Cl)c(S(N)(=O)=O)cc1S(N)(=O)=O,0.128,3.1,1.7,0.825,2.48,1.57,1.89,1.51,-1.12,1.37
CCCCCCCCCCCC[N+](C)(C)CCOc1ccccc1,59,58.8,53.9,57.2,62.1,56.8,55.6,55.7,63.2,70.1
CN1CC2c3ccccc3Oc3ccc(Cl)cc3C2C1 (stereo not given),1.89,-5.66,0.982,0.366,5.72,0.239,2.74,2.1,-0.852,0.618
CC(C)c1nc(N(C)S(C)(=O)=O)nc(-c2ccc(F)cc2)c1C=CC(O)CC(O)CC(=O)O (stereo not given),7.07,-1.35,16.7,4.14,24.4,15.9,73.3,21.5,-6.26,17

Structure (SMILES),growth inhibition [1] [%],growth inhibition [2] [%],growth inhibition [3] [%],growth inhibition [4] [%],growth inhibition [5] [%],growth inhibition [6] [%],growth inhibition [7] [%],growth inhibition [8] [%],growth inhibition [9] [%],growth inhibition [10] [%]
CCCCc1ncc(/C=C(\Cc2cccs2)C(=O)O)n1Cc1ccc(C(=O)O)cc1,-0.827,0.563,-1.23,-0.197,0.41,0.268,-1.62,-1.58,0.0226,-13.9
NS(=O)(=O)c1cc2c(cc1C(F)(F)F)NC(Cc1ccccc1)NS2(=O)=O (stereo not given),-1.42,2.24,-1.56,-0.0939,-0.621,1.26,-0.523,-1.96,0.355,0.995
CCOC(=O)c1ccc(N)cc1,-1.1,0.286,-0.777,-2.99,-1.05,-1.96,-1.55,-0.0558,-0.0967,0.467
Cc1cc(NS(=O)(=O)c2ccc(N)cc2)no1,-4.18,-1.05,-1.62,-1.67,-2.37,-4.13,1.76,-3.28,-3.16,-0.124
CCC[S+]([O-])c1ccc2[nH]c(NC(=O)OC)nc2c1 (stereo not given),3.39,3.5,1.48,2.55,0.691,2.32,3.73,2.81,-0.51,2.63
O=C1c2cccc3c2[C@H](CCC3)CN1[C@@H]1CN2CCC1CC2,1.6,0.267,-0.559,0.719,1.18,1.03,-3.52,-0.551,0.132,0.79
Nc1nc(F)nc2c1ncn2[C@@H]1O[C@H](COP(=O)(O)O)[C@@H](O)[C@@H]1O,16.9,1.7,11.8,31.4,8.94,-0.81,23.2,9.24,-2.06,1.2
CCn1cc(C(=O)O)c(=O)c2cc(F)c(N3CCNCC3)cc21,-0.303,1.84,0.79,0.854,3.3,2.09,3.22,-0.867,0.897,3.56
COc1ccc(C(=O)CC(=O)c2ccc(C(C)(C)C)cc2)cc1,-1.88,-1.81,-1.16,-0.752,-2.78,-0.501,-0.539,-0.769,-2.64,-0.991
CN(c1nccc(=O)[nH]1)C1CCN(c2nc3ccccc3n2Cc2ccc(F)cc2)CC1,2.38,2.96,2.33,1.85,4.67,3.86,1.95,0.631,3.14,-15
CCCNC(C)C(=O)Nc1c(C)csc1C(=O)OC (stereo not given),0.453,0.894,1.5,-0.444,3.43,1.44,5.64,0.331,2.98,-0.525
CN(C)[C@@H]1C(O)=C(C(=O)NCN2CCCC2)C(=O)[C@@]2(O)C(O)=C3C(=O)c4c(O)cccc4[C@@](C)(O)[C@H]3C[C@@H]12,-1.08,-1.26,-0.844,0.66,-0.334,0.151,-2.27,0.0649,2.48,0.413
Nc1nc2c(ncn2COCCO)c(=O)[nH]1,-1.73,1.12,1.01,0.254,1.26,-2.13,5.44,-0.972,-0.331,0.201
CN(C)CCc1c[nH]c2ccc(Cn3cncn3)cc12,-0.697,0.65,-0.925,0.553,1.2,1.15,-1.13,-0.297,1.51,-0.819
CN(C)CCc1c[nH]c2ccc(CS(=O)(=O)N3CCCC3)cc12,1.96,3.12,1.45,1.71,2.56,3.04,1.98,0.896,3.66,-0.309
Nc1ncn(C2OC(CO)C(O)C2O)c(=O)n1 (stereo not given),3.4,-0.711,5.91,7.54,4.31,1.61,55.5,16.7,0.0997,-1.9
CCCCCCCCCCCCCCCCO,-0.933,2.94,1.65,1.02,2.94,-1.64,11.6,2.42,0.249,1.46
C[C@]12CC[C@H](O)CC1=CC[C@@H]1[C@@H]2CC[C@]2(C)C(c3cccnc3)=CC[C@@H]12,-2.51,-0.544,0.888,2.81,3.94,-0.894,-6.23,0.327,-2.29,-1.17
O=C1Cc2cc(CCN3CCN(c4nsc5ccccc45)CC3)c(Cl)cc2N1,1.66,1.3,10.1,1.16,3.71,2.44,1.23,2.05,-3.95,3.01
OC(CCN1CCCC1)(c1ccccc1)C1CCCCC1 (stereo not given),-1.59,0.342,-1.45,-1.38,-2.22,-0.386,-0.926,-0.217,-0.619,-1.02
